# According to PubChem BioAssay (NCATS):
# Inconclusive results are not listed. A call without a number means that no potency is given here. Calls of active or inactive are those of the source. Calls come from the whole dose curve; as a rule, active = well fitted cell-killing curve with a large enough effect; inconclusive = small, poorly fitted or top-dose-only effect; inactive = flat fitted curve, though single readings scatter.
# Assay: Cell Viability - LYMP2-008 (AID 980); note: nearly all actives have a fitted effect of over 60% in size
# Conditions: LYMP2-008 lymphoblastoid cell viability, qHTS; series mostly up to 92.2 µM
# Text: NIH Chemical Genomics Center [NCGC]
# NIH Molecular Libraries Screening Centers Network [MLSCN]
# National Institutes of Environmental Health Sciences [NIEHS]
# National Toxicology Program [NTP]
# We have developed a 1536-well cell-based assay for quantitative high throughput screening (qHTS) against a number of cell lines to determine in vitro cytotoxicity of small molecules. This particular assay uses a human lymphoblastoid cell line (LYMP2-008) purchased from Coriell Institute for Medical Research.
# NCGC Assay Protocol Summary:
# The CellTiter-Glo luminescent cell viability assay (Promega) is a homogeneous method to measure the number of viable cells in culture. The end point readout of this assay is based on quantitation of intracellular ATP, an indicator of metabolic activity, using the luciferase reaction. Luciferase catalyzes the oxidation of beetle Luciferin to oxyluciferin and light in the presence of ATP. The luminescent signal is proportional to amount of ATP present.
# Using the CellTiter-Glo luminescent cell viability assay, the amount of cellular ATP was measured in the lymphoblastoid cell line with complete culture medium following compound treatment for 24 hours. The assay was performed in opaque white Kalypsys 1536-well plates. In the screen, tetraoctylammonium bromide was used as positive control. Library compounds were measured for their ability to cause acute toxicity in the cell line, as reflected by a decrease in intracellular ATP levels, in a concentration-dependent manner. […] AC50 values were determined from concentration-response data modeled with the standard Hill equation.
# qHTS protocol for CellTiter Glo lymphoblastoid cellular assay
# [Step] [Parameter] [Value] [Description]
# 1. Reagent; 5 uL; 2500 lymphoblastoid cells/well
# 2. Time; 5 hr; 37 C incubation
# 4. Controls; 23 nL; Tetraoctylammonium bromide 6.4pM to 92 uM
# 5. Time; 24 hr; 37 C incubation
# 6. Reagent; 5 uL; CellTiter Glo reagent
# 7. Time; 30 min; Room Temperature
# 8. Detection; Luminescence; Viewlux plate reader
# Keywords: cell viability, cytotoxicity, lymphoblastoid cell line, luminescence, NTPHTS, NTPHTS_NCGC, NIEHS, DSSTox, MLSMR, MLSCN, NIH Roadmap, qHTS, NCGC
# Potency is the fitted concentration of half-maximal effect.
row,Compound,Potency
1,CCn1cc(C(=O)O)c(=O)c2ccc(C)nc21,inactive
2,CCCNC(=O)NS(=O)(=O)c1ccc(Cl)cc1,inactive
3,CCCCC1C(=O)N(c2ccccc2)N(c2ccccc2)C1=O,inactive
4,O=c1c(O)c(-c2ccc(O)cc2)oc2cc(O)cc(O)c12,inactive
5,O=c1c(-c2ccc(O)cc2)coc2cc(O)ccc12,inactive
6,O=C(O)Cc1cccc2ccccc12,inactive
7,CN(C)CCC(c1ccccc1)c1ccccn1 (stereo not drawn),inactive
8,CC(=O)O[C@]1(C(C)=O)CC[C@H]2[C@@H]3C=C(Cl)C4=CC(=O)[C@@H]5C[C@@H]5[C@]4(C)[C@H]3CC[C@@]21C,inactive
9,O=c1[nH]cnc2c1ncn2[C@H]1CC[C@@H](CO)O1,inactive
10,CC/C(=C(\c1ccccc1)c1ccc(OCCN(C)C)cc1)c1ccccc1,50.1 µM (active)
11,CC1=C(/C=C/C(C)=C/C=C/C(C)=C/C(=O)Nc2ccc(O)cc2)C(C)(C)CCC1,50.1 µM (active)
12,O=C1NC(=O)C(c2ccccc2)(c2ccccc2)N1,inactive
13,CC(=O)c1ccc(S(=O)(=O)NC(=O)NC2CCCCC2)cc1,inactive
